Data taken from PubChem BioAssay.
Activity calls are given as the source filed them.

Target: NADPH oxidase 4 (Homo sapiens) (UniProt Q9NPH5)
Test: compounds shifting NOX4 Amplex Red fluorescence – cell-based, HEK293-NOX4, tetracycline-induced, NOX inhibitor project, primary screen (AID 1160)
Conditions: HEK293-NOX4, Amplex Red H2O2 fluorescence, 45 min; higher = more signal, called active from +8 up or from −8 down

Sequence of NADPH oxidase 4 (Homo sapiens) (Q9NPH5 whole entry, looked up): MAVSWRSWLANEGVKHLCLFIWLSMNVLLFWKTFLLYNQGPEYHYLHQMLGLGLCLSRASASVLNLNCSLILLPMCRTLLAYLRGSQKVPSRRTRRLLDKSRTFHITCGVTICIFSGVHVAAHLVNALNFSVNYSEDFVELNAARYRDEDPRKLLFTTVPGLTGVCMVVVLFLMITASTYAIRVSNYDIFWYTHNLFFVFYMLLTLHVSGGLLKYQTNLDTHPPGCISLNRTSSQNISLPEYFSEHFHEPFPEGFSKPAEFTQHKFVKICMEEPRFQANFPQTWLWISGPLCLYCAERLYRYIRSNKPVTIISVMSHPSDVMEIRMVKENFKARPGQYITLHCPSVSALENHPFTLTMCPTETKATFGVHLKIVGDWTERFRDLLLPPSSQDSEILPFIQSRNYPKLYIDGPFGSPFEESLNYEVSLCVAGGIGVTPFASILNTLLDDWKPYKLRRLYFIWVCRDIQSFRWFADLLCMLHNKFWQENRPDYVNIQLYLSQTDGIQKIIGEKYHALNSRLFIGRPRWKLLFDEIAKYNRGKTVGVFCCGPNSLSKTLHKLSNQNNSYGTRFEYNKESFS

z-score, inactive:
CC(C)[Si]1(C(C)C)O[C@@H](c2ccccc2)c2cc(-c3ccc(-c4ccc(Cl)c(Cl)c4)o3)nc(-c3ccccc3)c21 1.36
OCCCC1=CC(c2cccs2)N(Cc2cc3c(cc2Br)OCO3)CC1 (stereo not given) -0.294
CCOC(=O)C[C@H]1[C@H](OC(=O)c2ccc(C(=O)c3ccccc3)cc2)[C@@H](NC(=O)c2ccc3ccccc3c2)c2cc(OCCCO)ccc2N1C(=O)Cc1ccc(OC)cc1 0.557
C=C(CC1([C@@H](NP(=O)(c2ccccc2)c2ccccc2)[C@H]2C[C@@H]2CCCC)CC1)c1ccccc1 -0.988
COc1cc(COC(C)=O)ccc1OC(C)=O -0.433
C=C(CCCC)/C(=C/C[C@@H](OC(=O)c1ccncc1)c1ccc(OCCO)cc1)c1cc(C(=O)OC)ccc1OC -0.665
C=C(CCCC)C(=O)CC[C@@H](OC(=O)c1ccccc1-c1ccccc1C(=O)O)c1ccc(OCCO)cc1 0.216
COCCOC(=O)N1C(=O)[C@@]2(c3cc(C#CCC(C(=O)OC)C(=O)OC)ccc31)[C@H](C(=O)Nc1nc3ccccc3s1)[C@H]1C(=O)O[C@H](c3ccccc3)[C@H](c3ccccc3)N1[C@@H]2c1ccccc1OCCO 0.671
NC(=O)N1C(=O)C2C(C1=O)C1C=C(c3ccc(CO)cc3)C2C(c2cccs2)N1Cc1cccc(OC(F)(F)F)c1 (stereo not given) -1.22
COCCOC(=O)N1C(=O)[C@@]2(c3cc(C#CCNC(N)=O)ccc31)[C@H](C(=O)N1CCN(c3ncccn3)CC1)[C@H]1C(=O)O[C@H](c3ccccc3)[C@H](c3ccccc3)N1[C@@H]2c1ccc(OCCO)cc1 0.971
CCCc1cc2c(n1Cc1cc(F)cc(F)c1)C(C)C1CN(C(=O)c3ccccc3)C(C)(C(=O)OC)C21 (stereo not given) -2.91
CCCC[C@@H]1C[C@H]1[C@@H](NC(=O)c1ccco1)c1ccc(-c2ccccc2)cc1 -3.5
C=CC[C@@]12N=C(c3ccc(OCCCO)cc3)O[C@@H]1c1ccccc1N(C)C2=O -0.963
COC(=O)[C@@]1(Cc2ccccc2)N=C(c2ccc(OCCCO)cc2)O[C@H]1c1ccccc1 -0.904
COc1cccc(-c2cccc(=O)o2)c1 -1.15
C=C[C@H](CO[Si](CC)(CC)CC)N(Cc1ccc(OC(C)=O)c(OC)c1)S(=O)(=O)c1ccc(Br)cc1 -0.928
NC(=O)NCC#Cc1ccc2c(c1)[C@]1(C(=O)N2)[C@H](c2ccc(O)cc2)N2[C@H](c3ccccc3)[C@H](c3ccccc3)OC(=O)[C@H]2[C@@H]1C(=O)O -0.0146
COC(=O)C[C@H]1O[C@]2(C(=O)N(C)c3ccccc32)[C@@H](C)[C@@H]1[Si](C)(C)F 0.555
O=C1C2C=CC(C(O)c3cc(C(F)(F)F)cc(C(F)(F)F)c3)N(n3cnnc3)C2C(=O)N1Cc1ccccc1 (stereo not given) -0.889
Cc1nc2cc(Br)ccc2c(=O)o1 -0.0246
C=C(CCCC)/C(=C/C[C@@H](OC(C)=O)c1ccc(OCCO)cc1)c1cnc2ccccc2c1 -0.0832
COc1cc2c(cc1O)C(C1CC1)N(Cc1sc3ccccc3c1Cl)CC2 (stereo not given) -2.68
COc1cc2c(cc1O)C(c1cccs1)N(C)CC2 (stereo not given) -2.71
CN1C=C(C(=O)OCCS(C)(=O)=O)C(C(=O)OCCS(C)(=O)=O)=CC(c2ccc(CO)cc2)=CC1C1CC1 (stereo not given) -1.13
Cc1ccc(N2C(=O)c3ccccc3[C@@H](C(=O)NC3CC3)[C@@H]2c2ccc(CO)cc2)nc1 -0.647
O=C1C[C@@](C(=O)NCC(F)(F)F)(c2ccc([N+](=O)[O-])cc2)[C@@H](c2ccc(CO)cc2I)N1C1CCCCC1 -0.0876
Cc1ccc(S[C@]2(C(=O)NCCCN(C)C)CC(=O)N(Cc3cc(C(F)(F)F)cc(C(F)(F)F)c3)[C@@H]2c2ccc(CO)cc2)cc1 0.414
C=C(COC)/C(=C/C[C@@H](OC(=O)c1ccncc1)c1ccc(CO)o1)c1cc(C(=O)OC)ccc1OC -0.124
C=C[C@H](OC)[C@@H](OC(=O)Nc1ccc(OC)cc1)c1ccc(O)c(F)c1 1.1
COCCOC(=O)N1C(=O)[C@@]2(c3cc(C#CC4(O)CCCCCC4)ccc31)[C@H](c1ccccc1OCCO)N1[C@H](c3ccccc3)[C@H](c3ccccc3)OC(=O)[C@H]1[C@@H]2C(=O)N1CCN(c2ncccn2)CC1 0.386
C=CC(=C)[C@H]1Oc2ccccc2S(=O)(=O)N2CCC[C@@H]12 -1.04
[N-]=[N+]=Nc1ccccc1[C@@H]1OC(c2ccc(OCCCO)cc2)=N[C@]1(Cc1ccccc1)C(=O)N1CCOCC1 -0.36
COCCOC(=O)N1C(=O)[C@@]2(c3cc(C#CCCO)ccc31)[C@H](C(N)=O)[C@H]1C(=O)O[C@H](c3ccccc3)[C@H](c3ccccc3)N1[C@@H]2c1ccc(O)cc1 0.561
C=C(C(=O)CC[C@@H](OC(=O)c1cccnc1)c1ccccc1OCCO)C(C)C -0.118
C=CCNC(=O)[C@H]1[C@@H]2C(=O)O[C@@H](c3ccccc3)[C@@H](c3ccccc3)N2[C@@H](c2ccccc2OCCO)[C@]12C(=O)Nc1ccc(C#CCC(C(=O)OC)C(=O)OC)cc12 0.834
